Among all 310,000 compounds or so, about 2,200 (0.71%) showed an effect of 50% or more. The effect is printed as a negative number. The sample holds strong results, similar compounds and a random draw of the others, so the mix is not that of the screen.
Molecular target: human ether-à-go-go-related gene (hERG) potassium channel (human, UniProt Q12809)
Assay: primary screen, population patch clamp on CHO cells stably expressing hERG; higher = less effect of the substance

Sequence of human ether-à-go-go-related gene (hERG) potassium channel (Q12809 whole entry, looked up): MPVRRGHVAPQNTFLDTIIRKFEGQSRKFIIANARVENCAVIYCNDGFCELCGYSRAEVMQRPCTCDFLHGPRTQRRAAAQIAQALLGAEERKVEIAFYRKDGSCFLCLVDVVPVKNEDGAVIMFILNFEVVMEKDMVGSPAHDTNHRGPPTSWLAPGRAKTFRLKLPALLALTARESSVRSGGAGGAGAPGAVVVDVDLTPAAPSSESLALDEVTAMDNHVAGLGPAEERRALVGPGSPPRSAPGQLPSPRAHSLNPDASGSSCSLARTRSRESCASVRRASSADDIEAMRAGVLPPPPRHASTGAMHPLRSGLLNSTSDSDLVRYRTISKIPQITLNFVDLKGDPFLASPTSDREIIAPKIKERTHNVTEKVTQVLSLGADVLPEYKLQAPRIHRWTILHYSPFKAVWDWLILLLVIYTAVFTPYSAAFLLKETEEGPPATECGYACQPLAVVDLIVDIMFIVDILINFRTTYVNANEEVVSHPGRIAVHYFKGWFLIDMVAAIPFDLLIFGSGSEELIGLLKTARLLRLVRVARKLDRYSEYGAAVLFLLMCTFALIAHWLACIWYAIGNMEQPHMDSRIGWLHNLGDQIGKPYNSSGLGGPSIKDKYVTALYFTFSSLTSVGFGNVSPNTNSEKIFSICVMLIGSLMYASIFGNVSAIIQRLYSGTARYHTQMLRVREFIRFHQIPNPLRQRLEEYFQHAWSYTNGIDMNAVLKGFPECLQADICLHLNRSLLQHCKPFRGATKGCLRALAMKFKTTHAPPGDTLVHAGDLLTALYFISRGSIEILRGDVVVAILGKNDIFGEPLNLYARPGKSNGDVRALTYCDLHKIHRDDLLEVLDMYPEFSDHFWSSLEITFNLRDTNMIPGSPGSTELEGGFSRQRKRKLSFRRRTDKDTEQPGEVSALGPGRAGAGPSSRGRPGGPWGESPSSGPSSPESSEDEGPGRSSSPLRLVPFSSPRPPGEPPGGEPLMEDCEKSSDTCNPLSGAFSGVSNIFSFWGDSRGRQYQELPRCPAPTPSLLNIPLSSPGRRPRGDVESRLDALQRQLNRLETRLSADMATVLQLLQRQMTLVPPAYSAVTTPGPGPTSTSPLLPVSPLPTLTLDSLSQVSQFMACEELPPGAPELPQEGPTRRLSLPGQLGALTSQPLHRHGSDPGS

| Structure (SMILES) | hERG current change (%, negative = inhibition) at 1uM |
| --- | --- |
| COc1ccc(-c2cc3ccccc3n2CC(O)CN2CCC(C)CC2)cc1.O=C(O)C(=O)O (stereo not drawn) | -49.8% |
| CCCC(=O)Nc1c2c(nn1-c1cccc(C)c1C)CS(=O)(=O)C2 | 4.62% |
| CCc1cc2c(=O)n(Cc3ccco3)c(SCC(=O)NCC3CCCO3)nc2s1 (stereo not drawn) | -60.5% |
| CCCCCN1C=CC=C/C1=C\C=C(C#N)C#N | -28.2% |
| COc1ccc(NC(=S)N2CCN(C(=O)c3ccco3)CC2)c(OC)c1 | 8.24% |
| COc1ccc(C(=O)C2CCCN(Cc3ccc(C)s3)C2)c(OC)c1 (stereo not drawn) | -2.87% |
| COc1ccc(NC(=O)CS(=O)(=O)c2ccc(F)cc2)cc1 | 10.6% |
| CCN(CC(=O)Nc1ccc(C(=O)OC)cc1)C1CCCCC1 | 16.3% |
| O=C(NCc1ccncc1)/C(=C\c1ccc(F)cc1)NC(=O)c1ccccc1 | -52.3% |
| CCCCN1C(=N)C(CC)(CC)C(=O)NC1=O.Cl | 27.4% |
| C=CCOc1cccc(C(=O)N2CCC(CCC(=O)NC3CC3)CC2)c1 | 12.6% |
| Cc1ccc(N(CC(=O)NCc2cccnc2)S(C)(=O)=O)cc1C | 12.4% |
| CCOC(=O)C(Cc1c(F)cccc1F)(NC(C)=O)C(=O)OCC | 8.71% |
| O=C(c1ccco1)N1CCN(C(=S)NCc2ccc(F)cc2)CC1 | -3.27% |
| CC(C)NC(=O)C1CCN(C2CCN(C(=O)c3cc4c(s3)CCCCC4)CC2)CC1 | 6.33% |
| CCCCN(CC)C(=O)Cc1ccccc1OC | 18% |
| N#CC(C(=O)NCCc1ccccc1)c1nc2ccccc2nc1N1CCCCC1 (stereo not drawn) | 4.11% |
| CN(C)S(=O)(=O)c1cccc(C(=O)OCC(=O)N2CCCC2=O)c1 | 12.1% |
| CCCN1CCC(=O)N([C@H](CSc2ccc(C)cc2)c2ccccc2)CC1 | -76.3% |
| CCC(C)N=C1Sc2nc3ccc(C)cc3cc2CN1CCOC (stereo not drawn) | -60.4% |
| COC(=O)CNC(=O)CN1c2cccc3cccc(c23)S1(=O)=O | -12.4% |
| Cc1c(Cl)cccc1NC(=O)COc1ccc(S(=O)(=O)N2CCOCC2)cc1 | 3.86% |
| COc1ccc(C(=O)Nc2nnc(SCC(=O)NC3CCCC3)s2)c(OC)c1 | 14.4% |
| Cc1ccc2cc(C#N)c(N3CCN(C(=O)c4cccs4)CC3)nc2c1 | -1% |
| Cc1ccc(-n2ccnc2SCC(=O)N(CC(C)C)C2CCS(=O)(=O)C2)c(C)c1 (stereo not drawn) | -3.07% |
| Cn1c(CN2CCCCC2)nc2cc(NS(=O)(=O)c3ccc(Cl)cc3)ccc21 | -9.75% |
| COc1ccc(CN2CCN(Cc3ccon3)CC2CCO)c(C)c1C (stereo not drawn) | 2.93% |

| Structure (SMILES) | hERG current change (%, negative = inhibition) at 1uM |
| --- | --- |
| CCCCCCCN1CCC(=O)N([C@H](CO)Cc2ccccc2)CC1 | -77.2% |
| CCN1C2=NCCCN2c2ccccc21.Cl | 2.9% |
| CC1CCCCN1C(=O)C(Cc1ccccc1)N1C(=O)C2CCCCC2C1=O (stereo not drawn) | 10.7% |
| Cc1ccc(-c2nn3nnnc3c3ccccc23)cc1 | 12.9% |
| C/C(=N\NC(=O)C1(C)CC1(Br)Br)c1cccc(NC(=O)c2ccc(C)o2)c1 (stereo not drawn) | 11.8% |
| C/C(=N/NC(=O)c1ccc(C)nc1)c1ccc2c(c1)CCCC2 | -4.02% |
| O=[N+]([O-])c1cccc2c(N3CCOCC3)ccnc12 | 10% |
| CC(C)Cn1c(SCC(=O)N2CCN(C(=O)c3ccco3)CC2)nc2ccccc2c1=O | -42.9% |
| CCOCCCN(C)C1CCN(C(=O)c2oc3ccccc3c2NC(=O)COc2ccc(F)cc2)CC1 | -85.9% |
| CCOC(=O)C1CCN(c2c(N3CCCC(C(=O)OCC)C3)c(=O)c2=O)CC1 (stereo not drawn) | 8.36% |
| CCC1CCCCN1CC(=O)c1c(C)[nH]c2ccc(OC)cc12 (stereo not drawn) | -5.25% |
| CCCCNC(=O)N1CCN(c2ccccc2OC)CC1 | 5.81% |
| c1ccc(-c2nc(NC3CCCC3)c3ccccc3n2)cc1 | 18.4% |
| COCc1ccc(C(=O)N(C)CC2CCCN(CCc3ccc(Cl)cc3)C2)o1 (stereo not drawn) | -65.1% |
| Cc1cccc(C)c1Nc1nnc(SCC(=O)c2ccc(Br)s2)s1 | 12.4% |
| Cc1cc(O)c(C(C)C)cc1NS(=O)(=O)c1ccccc1 | 10.4% |
| C=CCOc1ccccc1CN1CCC(Oc2ccc(C(=O)N3CCCC3)cc2)CC1 | -19.5% |
| CCC(C)(C)n1nnnc1CN1CCC(c2nc3ccc(C)cc3[nH]2)CC1 | -25.7% |
| O=C(CN1CCN(S(=O)(=O)N2CCCCCC2)CC1)Nc1ccc(Br)cc1 | -3.27% |
| COc1ccc(NC(=O)CSc2nc3ccccc3c(=O)n2CCCN2CCOCC2)c(OC)c1 | 1.25% |
| COc1ccc(-c2[nH]ncc2CN2CCCC(C(=O)c3ccc(OC)cc3OC)C2)cc1 (stereo not drawn) | -47.3% |
| CCCn1c(N)c(C(=O)CSc2nnc3n2CCCCC3)c(=O)[nH]c1=O | 4.02% |
| CC(C)CC(=O)Nc1nnc(S(=O)(=O)N(C)Cc2ccco2)s1 | 21% |
| CCCCn1c(N)c(N(CC)C(=O)c2ccccc2F)c(=O)[nH]c1=O | 19.7% |
| COc1cccc(COC(=O)C2CCN(S(=O)(=O)c3ccc(Cl)cc3)CC2)c1OC | 5.7% |
| Cc1cccc(N2CCN(C(=O)Cn3nc(Cc4ccncc4)c4ccccc4c3=O)CC2)c1C | 3.71% |
| Cc1ccc(NC(=O)/C=C/c2ccc([N+](=O)[O-])s2)cc1 | 13.2% |

Reference: PMC4336329 (PLoS ONE, 2015)
